# Hits are enriched below; roughly 3.1% of the tested compounds scored in any of these assays.
# ATG4B inh: inhibitors of human ATG4B cysteine protease; ATG4B cleavage of LC3-PLA2, NBD-HPC fluorescence, 1 h; inhibition, % at 8.33 µM; hit rate 0.51% among 340,000; AID 504462; in the data active = inhibition above about 40%
# UBC13 inh: inhibitors of human UBC13 polyubiquitin chain formation; P61088; TR-FRET; inhibition, % at 20 µM; hit rate 0.47% among 330,000; AID 485273; in the data active = inhibition above about 45%, passing the limit was not always enough; inconclusive = no clear call, values can overlap the other calls
# Target sequence (P61088 whole entry, looked up): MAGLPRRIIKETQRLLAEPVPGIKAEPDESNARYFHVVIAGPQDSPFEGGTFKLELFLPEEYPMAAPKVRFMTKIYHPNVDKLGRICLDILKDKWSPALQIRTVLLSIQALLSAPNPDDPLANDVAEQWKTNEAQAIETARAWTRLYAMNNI
# MEKK2 mut-MEK5: signal of MEK5 binding to mutant human MEKK2 PB1 domain. bead flow cytometry, Alexa488-MEK5 binding to MEKK2 mutant. AID 1530. percent response, % at 10 µM. hit rate 0.35% among 290,000; in the data active = percent response above about 24%, passing the limit was not always enough
# PREPL inh: human PREPL enzyme inhibition; hit rate 0.68% among 320,000; Q4J6C6; recombinant PREPL, fluorescence polarization activity-based probe; inhibition, % at 5.96 µM; in the data active = inhibition above about 43%
# MEKK2wt PB1 HTS: raises or lowers MEK5 binding to wildtype human MEKK2 PB1 domain; bead flow cytometry, Alexa488-MEK5 binding to MEKK2 WT; actives lie on both sides; AID 1531; hit rate 1.1% among 290,000; binding response (% of control), % at 10 µM; Q9Y2U5; in the data active = binding response below about 67% or above about 130%; inconclusive = no clear call, values can overlap the other calls; inactive = in between
# MEKK3 PB1 HTS: MEKK3-MEK5 PB1 interaction, increase or decrease; Q99759; bead-based flow cytometry, Alexa488-MEK5 binding to MEKK3; actives lie on both sides; 0 = blocked by unlabeled MEK5, 100 = vehicle; binding response (% of control), % at 10 µM; hit rate 1.4% among 290,000; AID 1529;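 active = binding response more than 3 SD above or below the average of its plate-row segment, actives on both sides; inconclusive = wells at one plate position flagged as instrument error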;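 also: Alexa488 bead fluorescence after subtracting the streptavidin-only scavenger bead signal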
# Casp3 UBC13 ctr: inhibits human caspase-3 in UBC13 counter-screen; Recombinant caspase-3, Caspase-Glo 3/7 luminescence, 60 min; hit rate 4% among 1,400; AID 488856; shares compounds with UBC13 inh; inhibition, % at 20 µM;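 active = mean inhibition across replicates above about 26%, limit read from the data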
# Target sequence (P42574 whole entry, looked up): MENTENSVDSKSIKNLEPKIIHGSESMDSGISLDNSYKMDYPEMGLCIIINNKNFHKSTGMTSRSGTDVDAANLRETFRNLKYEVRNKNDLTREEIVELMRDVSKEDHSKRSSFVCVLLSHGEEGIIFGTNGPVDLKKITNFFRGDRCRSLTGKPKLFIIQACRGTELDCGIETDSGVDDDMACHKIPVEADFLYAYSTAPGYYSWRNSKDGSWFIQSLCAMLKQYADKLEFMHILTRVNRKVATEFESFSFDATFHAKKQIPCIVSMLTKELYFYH
# UBC13 conf: confirmation of human UBC13 polyubiquitin inhibitors. UBC13 polyubiquitination, TR-FRET, biochemical. inhibition, % at 10 µM. hit rate 68% among 1,400. shares compounds with UBC13 inh; in the data active = inhibition above about 45%; inconclusive = no clear call, values can overlap the other calls
# Numbers stand for hits; - = inactive; ? = inconclusive; . = no result given.
SMILES,ATG4B inh,UBC13 inh,MEKK2 mut-MEK5,PREPL inh,MEKK2wt PB1 HTS,MEKK3 PB1 HTS,Casp3 UBC13 ctr,UBC13 conf
COC(=O)c1c(-c2ccc(SC)cc2)sc2ccc(OC)cc12,-,50,.,-,.,.,-,?
N#C/C(=C/c1cn(-c2ccccc2)nc1-c1cccc(OCc2ccccc2)c1)C(=O)NCCCn1ccnc1,-,48,-,-,-,-,-,56
COc1ccc(OC)c(S(=O)(=O)N2CCC(C(=O)NCc3ccncc3)CC2)c1,-,-,-,-,-,-,.,.
CCOC(=O)c1cc(-c2ccccc2)nc2c1c(C)nn2-c1ccccn1,-,62,-,-,-,-,-,-
COc1ccc(Cn2c(SCC(=O)NCc3ccco3)nc3ccsc3c2=O)cc1,-,66,-,-,-,-,-,74
COc1ccccc1C(=O)Nc1ccc(S(=O)(=O)N2CCCCC2)cc1,-,-,-,-,-,-,.,.
CCOC(=O)c1ccc(NC(=O)c2nc[nH]c2C(=O)N[C@H](C)c2ccccc2)cc1,-,70,-,-,-,-,-,-
CCOC(=O)c1c(C)n(C)c2ccc(OCC(O)CN3CCN(C)CC3)cc12 (stereo not given),-,-,-,-,-,-,.,.
O=C(/C=C/c1ccc(F)cc1)NC(=S)Nc1ccccc1,-,-,-,.,-,-,.,.
NC(=S)N=Nc1c(O)n(CC(=O)Nc2ccccc2)c2ccccc12,-,-,-,-,-,-,.,.
CC(C)c1nnc(NC(=O)CCC(=O)NC2CCCCCC2)s1,-,-,-,-,-,-,.,.
COc1ccc(NC(=O)c2nc[nH]c2C(=O)NCc2ccccc2)cc1,-,60,.,-,.,.,-,-
O=C(Cn1nc(-c2ccccc2)oc1=O)OCC(=O)c1ccccc1,-,-,.,-,.,.,.,.
CCc1ccc(C2CC(c3ccc(F)cc3)Nc3nc(N)nn32)cc1 (stereo not given),-,49,-,-,-,-,-,-
CCC(C)c1ccccc1N1CC(C(=O)Nc2cccc(S(=O)(=O)N3CCOCC3)c2)CC1=O (stereo not given),-,-,-,-,-,-,.,.
CCOC(=O)c1cn(Cc2ccccc2)nc1-c1ccccc1,-,-,.,-,.,.,.,.
COc1ccc(C(=O)OCC(=O)NC2CCCCCCC2)cc1OC,-,-,.,-,.,.,.,.
Cc1ccccc1C(N)c1ccncc1 (stereo not given),-,-,-,-,-,-,.,.
CCC(=O)NC(c1cc(Cl)c2ccccc2c1O)C1CC1 (stereo not given),-,84,.,-,.,.,-,72
O=S(=O)(c1ccc(S(=O)(=O)N2CCOCC2)cc1)N1CCCC1,-,-,-,-,-,-,.,.
COc1ccc(CN(CCc2ccccc2)Cc2ccccc2)cc1OC,-,-,-,-,-,-,.,.
Cc1ccc2[nH]c(=O)c(NC(N)=S)nc2c1,-,71,-,-,-,-,-,85
Nc1nc2n(n1)C(c1ccccc1)CC(c1ccc(F)cc1)N2 (stereo not given),-,-,-,-,-,-,.,.
NC(=S)N=Nc1c(O)n(C2OC(=O)c3ccccc32)c2ccccc12 (stereo not given),-,88,.,-,.,.,-,104
CCOC(=O)Cn1nc(C)c2c1CCCC2=O,-,-,-,-,-,-,.,.
SMILES,ATG4B inh,UBC13 inh,MEKK2 mut-MEK5,PREPL inh,MEKK2wt PB1 HTS,MEKK3 PB1 HTS,Casp3 UBC13 ctr,UBC13 conf
NC(=S)N=Nc1c(O)[nH]c2ccccc12,-,63,-,-,-,-,-,80
O=C1OCCN1C(=O)[C@H]1[C@H](c2ccc(Cl)cc2)C(c2cccc(Cl)c2)=NN1c1ccccc1,-,50,-,-,-,-,-,?
COc1cc2ccccc2cc1C(=O)N(CCN(C)C)c1nc2c(C)cccc2s1,-,-,-,-,-,-,.,.
O=C(NCc1ccc(F)cc1)C(c1cccnc1)N(C(=O)c1csnn1)c1ccccc1 (stereo not given),-,-,-,-,-,-,.,.
O=C(CCN1C(=O)/C(=C/c2ccccc2Cl)SC1=S)NCCCN1CCOCC1,-,45,-,-,-,-,-,61
CCC(=O)NC(c1cccs1)c1cc(Cl)c2ccccc2c1O (stereo not given),-,49,.,-,.,.,-,-
C#CCNC(=O)C1=C[C@H](c2cn(C(C)=O)c3ccccc23)C[C@H](OCc2ccc(CO)cc2)O1,-,63,-,-,-,-,-,46
Cc1cc(C)c(S(=O)(=O)c2cccc(C)c2C)c(=O)[nH]1,-,-,-,-,-,-,.,.
CC(C)N(CC#CCC1(O)c2ccccc2-c2ccccc21)CCO,-,-,-,-,-,-,.,.
OC(c1cc(C(F)(F)F)nc2c(C(F)(F)F)cccc12)C1CCCCN1 (stereo not given),-,68,.,-,.,.,-,49
O=C(CCNC(=O)c1ccccc1Cl)Nc1nc2ccccc2s1,-,80,-,-,-,-,-,101
CCCN(Cc1nnc(-c2cccs2)o1)C(=O)CN1C(=O)NC2(CCCCC2C)C1=O (stereo not given),-,-,.,-,.,.,.,.
NC(=S)N=Nc1c(O)n(CCCl)c2ccc(Cl)cc12,-,68,-,-,-,-,-,90
O=C(NCCCl)Nc1ccccc1OCCOc1ccccc1NC(=O)NCCCl,-,-,-,-,-,-,.,.
CCOC(=O)c1c(NC(=O)C(NCCN(C)C)c2ccccc2)sc2c1CCCC2 (stereo not given),-,48,43,-,171,-,-,88
Cc1cccc(N2CCN(c3ccc4cc(S(=O)(=O)N5CCCCC5)ccc4n3)CC2)c1C,-,52,-,-,-,-,-,?
CC(=O)Nc1sc(N/N=C\c2ccc(O)cc2)nc1-c1cccs1,-,-,-,-,-,-,.,.
N=c1c2c(ncn1Cc1ccco1)Oc1ccc3ccccc3c1C2c1ccccc1 (stereo not given),-,-,-,-,-,-,.,.
Cc1ccc2c(n1)CC(C)(C)CC2=O,-,47,-,-,-,-,-,-
CC(=O)NC(c1cccs1)c1cc(Cl)c2ccccc2c1O (stereo not given),-,71,.,-,.,.,-,58
COc1ccc2c(c1)c(CCNNC(=O)C(C)(C)C)c(C)n2C(=O)c1ccc(Cl)cc1,-,-,-,-,-,-,.,.
